# Measurements published in PubChem BioAssay (NCI).
# Several values for one entry are separate records, joined by “and”; a condition that tells them apart may be missing. Equal values may be shown once. This is part of a sample that, as a whole, favours compounds with a hit. Of some 83,000 tested, about 20% had one in any assay.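 48-hour exposure, single concentration, 96-well plates; percent growth endpoint where 0 means no net growth. Active: below 10.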 Activity calls are given as the source filed them.
# Experiments:
# Experiment in all cases: NCI-60 one-dose screen, 48 h (100 = growth as untreated, 0 = no growth, -100 = all killed)
# T-47D breast = system: T-47D breast
# BT-549 breast = system: BT-549 breast
# MDA-MB-435 melanoma = system: MDA-MB-435 melanoma
# SW-620 colon = system: SW-620 colon
# MCF7 breast = system: MCF7 breast
# HCT-116 colon = system: HCT-116 colon
# HCC-2998 colon = system: HCC-2998 colon
# KM12 colon = conditions: 10 µM unless noted
compound,measurement,setting,value
COc1cc(Nc2nc3ccccc3nc2NS(=O)(=O)c2ccc(NC(=O)c3ccc(C)c(OC)c3)cc2)cc(OC)c1,growth,T-47D breast; 10 µM unless noted,35.9% (inactive) and -31.1% (active)
same,growth,BT-549 breast; 10 µM unless noted,39.6% (inactive) and -6.94% (active)
same,growth,MDA-MB-435 melanoma; 10 µM unless noted,68.3% (inactive) and 3.11% (active)
same,growth,SW-620 colon; 10 µM unless noted,52% (inactive) and 28.1% (inactive)
same,growth,MCF7 breast; 10 µM unless noted,36.6% (inactive) and 5.28% (active)
same,growth,HCT-116 colon; 10 µM unless noted,69.9% (inactive) and 18.2% (inactive)
same,growth,HCC-2998 colon; 10 µM unless noted,68.5% (inactive)
CC(=O)Nc1cc(S(=O)(=O)O)cc2cc(S(=O)(=O)O)c(N=Nc3ccccc3)c(O)c12,growth,T-47D breast; 10 µM unless noted,109% (inactive) and 85.9% (inactive)
same,growth,BT-549 breast; 10 µM unless noted,107% (inactive) and 117% (inactive)
same,growth,MDA-MB-435 melanoma; 10 µM unless noted,108% (inactive) and 112% (inactive)
same,growth,SW-620 colon; 10 µM unless noted,104% (inactive) and 102% (inactive)
same,growth,MCF7 breast; 10 µM unless noted,102% (inactive) and 91.9% (inactive)
same,growth,HCT-116 colon; 10 µM unless noted,93.2% (inactive) and 123% (inactive)
Nc1nc(SC/C=C/CCl)c2[nH]cnc2n1,growth,T-47D breast; 10 µM unless noted,108% (inactive) and 92.9% (inactive)
same,growth,BT-549 breast; 10 µM unless noted,103% (inactive) and 126% (inactive)
same,growth,MDA-MB-435 melanoma; 10 µM unless noted,105% (inactive) and 101% (inactive)
same,growth,SW-620 colon; 10 µM unless noted,105% (inactive) and 106% (inactive)
same,growth,MCF7 breast; 10 µM unless noted,125% (inactive) and 85.4% (inactive)
same,growth,HCT-116 colon; 10 µM unless noted,104% (inactive) and 105% (inactive)
same,growth,HCC-2998 colon; 10 µM unless noted,101% (inactive) and 103% (inactive)
Nc1ccccc1Nc1ccccc1,growth,T-47D breast; 10 µM unless noted,88.1% (inactive) and 83.5% (inactive)
same,growth,BT-549 breast; 10 µM unless noted,70.9% (inactive) and 58.4% (inactive)
same,growth,MDA-MB-435 melanoma; 10 µM unless noted,91.5% (inactive)
same,growth,SW-620 colon; 10 µM unless noted,106% (inactive) and 112% (inactive)
same,growth,MCF7 breast; 10 µM unless noted,93.8% (inactive) and 91.8% (inactive)
same,growth,HCT-116 colon; 10 µM unless noted,86.6% (inactive) and 88.8% (inactive)
Clc1ccc(NC(Nc2ccc(Cl)cc2)C(Cl)(Cl)Cl)cc1,growth,T-47D breast; 10 µM unless noted,67.7% (inactive) and 82.8% (inactive)
same,growth,BT-549 breast; 10 µM unless noted,69.3% (inactive) and 85.8% (inactive)
same,growth,MDA-MB-435 melanoma; 10 µM unless noted,62.9% (inactive) and 97.7% (inactive)
same,growth,SW-620 colon; 10 µM unless noted,69% (inactive) and 98% (inactive)
same,growth,MCF7 breast; 10 µM unless noted,88.9% (inactive) and 92.1% (inactive)
same,growth,HCT-116 colon; 10 µM unless noted,61.9% (inactive) and 85.4% (inactive)
same,growth,HCC-2998 colon; 10 µM unless noted,80.6% (inactive) and 92.4% (inactive)
Cc1ccc(S(=O)(=O)Nc2nc3ccccc3nc2Nc2ccc3nsnc3c2)cc1,growth,T-47D breast; 10 µM unless noted,33.6% (inactive) and 62.8% (inactive)
same,growth,BT-549 breast; 10 µM unless noted,37% (inactive) and 51.5% (inactive)
same,growth,MDA-MB-435 melanoma; 10 µM unless noted,36.3% (inactive) and 66.4% (inactive)
same,growth,SW-620 colon; 10 µM unless noted,77.5% (inactive) and 61% (inactive)
same,growth,MCF7 breast; 10 µM unless noted,50.9% (inactive) and 50.5% (inactive)
same,growth,HCT-116 colon; 10 µM unless noted,38.4% (inactive) and 42.2% (inactive)
Cc1ncsc1CCO,growth,T-47D breast; 10 µM unless noted,93.5% (inactive) and 94.4% (inactive)
same,growth,BT-549 breast; 10 µM unless noted,101% (inactive) and 100% (inactive)
same,growth,MDA-MB-435 melanoma; 10 µM unless noted,106% (inactive) and 104% (inactive)
same,growth,SW-620 colon; 10 µM unless noted,108% (inactive) and 101% (inactive)
same,growth,MCF7 breast; 10 µM unless noted,109% (inactive) and 96% (inactive)
same,growth,HCT-116 colon; 10 µM unless noted,112% (inactive) and 102% (inactive)
same,growth,HCC-2998 colon; 10 µM unless noted,101% (inactive) and 109% (inactive)
CC1=C[C@H]2c3c(c(O)c(O)c4oc5cc(O)cc(O)c5c(=O)c34)[C@H](c3cc(O)c(O)c4oc5cc(O)cc(O)c5c(=O)c34)[C@H]2C(C)(C)C1,growth,T-47D breast; 10 µM unless noted,-1.57% (active)
same,growth,BT-549 breast; 10 µM unless noted,7.04% (active) and -11.3% (active)
same,growth,MDA-MB-435 melanoma; 10 µM unless noted,-69.8% (active) and -76.7% (active)
same,growth,SW-620 colon; 10 µM unless noted,-37.8% (active) and -80.9% (active)
same,growth,MCF7 breast; 10 µM unless noted,-19.7% (active) and -76.5% (active)
same,growth,HCT-116 colon; 10 µM unless noted,-61.9% (active) and -52.5% (active)
same,growth,HCC-2998 colon; 10 µM unless noted,14.3% (inactive) and -61% (active)
same,growth,KM12 colon,-27% (active) and -71.5% (active)
CCCCCCCCCCCCCCCc1ccc(Cl)c(O)c1Cl (tested in a mixture with another compound),growth,T-47D breast; 0.25 µM,35.5% (inactive)
same,growth,T-47D breast; 10 µM,85.4% (inactive)
same,growth,BT-549 breast; 0.25 µM,66.2% (inactive)
same,growth,BT-549 breast; 10 µM,103% (inactive)
same,growth,MDA-MB-435 melanoma; 0.25 µM,56% (inactive)
same,growth,MDA-MB-435 melanoma; 10 µM,103% (inactive)
same,growth,SW-620 colon; 0.25 µM,24.4% (inactive)
same,growth,SW-620 colon; 10 µM,101% (inactive)
same,growth,MCF7 breast; 0.25 µM,16.4% (inactive)
same,growth,MCF7 breast; 10 µM,112% (inactive)
same,growth,HCT-116 colon; 0.25 µM,21.4% (inactive)
same,growth,HCT-116 colon; 10 µM,75.7% (inactive)
same,growth,HCC-2998 colon; 0.25 µM,38.6% (inactive)
same,growth,HCC-2998 colon; 10 µM,116% (inactive)
OC(CSc1ccccc1)CN1CCN(c2cccc(Cl)c2)CC1 (stereo not given),growth,T-47D breast; 10 µM unless noted,90.3% (inactive) and 102% (inactive)
same,growth,BT-549 breast; 10 µM unless noted,97.7% (inactive)
same,growth,MDA-MB-435 melanoma; 10 µM unless noted,114% (inactive) and 93.6% (inactive)
same,growth,SW-620 colon; 10 µM unless noted,105% (inactive)
same,growth,MCF7 breast; 10 µM unless noted,102% (inactive) and 94% (inactive)
same,growth,HCT-116 colon; 10 µM unless noted,93.3% (inactive) and 97.5% (inactive)
same,growth,HCC-2998 colon; 10 µM unless noted,106% (inactive) and 95% (inactive)
